Source: PubChem (several laboratories)
Compounds with a hit are over-represented: about 9.7% of the library has one in this group of screens.
M1 ag: M1 muscarinic receptor agonism; 64,000 tested, 3% active; CHO-M1 cells, Fluo-4 calcium fluorescence, agonist mode; active compounds read high; B-score at 10 µM; AID 626;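 active = fluorescence rise, raw or as B-score row- and column-corrected plate score, outside the 99.7% band of its plate's samples, either direction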
M1 antagonist: blocks the rat M1 muscarinic receptor response to acetylcholine; P08482; CHO-M1 cells, Fluo-4 calcium, ACh EC80 antagonist mode; active compounds read low; B-score at 10 µM; 64,000 tested, 3.4% active; AID 628;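 active = calcium fluorescence response, raw or row-and-column corrected B-score, differing from the plate sample mean either way at a set confidence level, mostly lower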
BAP1 inh: human BAP1 deubiquitinase inhibition; calls only at 20 µM; Q92560; recombinant BAP1, Ub-AMC hydrolysis fluorescence kinetic; active compounds read low; 72,000 tested, 0.48% active;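 active = activity remaining at or below 50% of control, provided the compound also passes the data quality filters; inactive = the rest, including low values that fail the filters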
A340 absorber: absorbance at 340 nm. compound absorbance at 340 nm, fold over control. fold change at 10 µM. 65,000 tested, under 10 active. AID 708;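 active = at 10 µM dose, initial 340 nm absorbance at least 2 fold that of control wells; inactive = change under 2 fold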;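 also: initial absorbance extrapolated from kinetic A340 decline of NADH oxidation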
Fluor 339 460: intrinsic fluorescence of library compounds, ex339/em460 – biochemical, MLSMR library, data from DPM-DC assay, artefact control, profiling panel | compound autofluorescence, ex339/em460 nm, NADH buffer; active compounds read high; 1 = no-compound wells, NADH background | fluorescence fold increase at 10 µM | 65,000 tested, 5.5% active | AID 709;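 active = at 10 µM, mean starting fluorescence two-fold or more over control wells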;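 also: signal is the first read of a kinetic run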
WNV NS2B-NS3 inh: inhibitors of West Nile virus NS2B-NS3 protease. AID 577. 65,000 tested, 0.18% active. z-score (concentration not given with the values). WNV NS2B-NS3 protease, fluorogenic substrate Ex360/Em465; active compounds read low. P06935; in the data active = z-score below about -3
Target sequence (P06935 1371-1501 limits assumed): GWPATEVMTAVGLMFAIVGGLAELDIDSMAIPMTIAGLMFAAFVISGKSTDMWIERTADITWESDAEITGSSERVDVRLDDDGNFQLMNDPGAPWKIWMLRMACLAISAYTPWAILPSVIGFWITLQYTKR
Target sequence (P06935 1502-1679 limits assumed): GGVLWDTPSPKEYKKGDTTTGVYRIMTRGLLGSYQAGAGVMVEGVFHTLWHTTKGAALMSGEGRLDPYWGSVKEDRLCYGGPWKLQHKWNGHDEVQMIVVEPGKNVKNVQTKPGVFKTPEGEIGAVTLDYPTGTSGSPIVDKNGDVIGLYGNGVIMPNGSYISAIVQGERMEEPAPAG
BAP1 inh confirm: confirmation of human BAP1 enzyme inhibitors; % of control activity, % at 20 µM; purified BAP1, Ub-ethyl ester hydrolysis, HPLC; active compounds read low; shares compounds with BAP1 inh; 310 tested, 8% active;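 active = percent of control activity at or below 60%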
Numbers stand for hits.

CCCn1c(SCC(=O)N2CCCC2)nc2c1c(=O)n(C)c(=O)n2C was read as M1 ag inactive, M1 antagonist inactive, BAP1 inh inactive, A340 absorber inactive, Fluor 339 460 inactive and WNV NS2B-NS3 inh inactive.
Screening COC(=O)c1ccc(C(=O)OCCCc2nc3ccc([N+](=O)[O-])cc3[nH]2)cc1 returned BAP1 inh inactive.
Screening CCC(CC)C(=O)NCCc1cc2c(C)ccc(C)c2[nH]c1=O returned M1 ag inactive, M1 antagonist inactive, BAP1 inh inactive, A340 absorber inactive, Fluor 339 460 inactive and WNV NS2B-NS3 inh inactive.
CSc1nc(-c2ccccc2O)nc(-c2ccccc2O)n1 was read as M1 ag inactive, M1 antagonist inactive, BAP1 inh active, A340 absorber inactive, Fluor 339 460 inactive, WNV NS2B-NS3 inh inactive and BAP1 inh confirm inactive.
`CCCCOc1ccc(C)cc1CN(CCO)CCO` gave M1 ag inactive, M1 antagonist 2.1, BAP1 inh inactive, A340 absorber inactive, Fluor 339 460 inactive and WNV NS2B-NS3 inh inactive.
For O=C(NCc1ccco1)c1cc(-c2cccs2)on1 the results were M1 ag inactive, M1 antagonist inactive, BAP1 inh inactive, A340 absorber inactive, Fluor 339 460 inactive and WNV NS2B-NS3 inh inactive.
CCOC(=O)c1sc(NC(=O)c2ccc(Cl)s2)cc1C was read as M1 ag inactive, M1 antagonist inactive, BAP1 inh inactive, A340 absorber inactive, Fluor 339 460 2.1 and WNV NS2B-NS3 inh inactive.
`CCn1c(SCc2nnc(-c3ccccc3)o2)nnc1-c1ccc(S(=O)(=O)N2CCCC2)cc1` gave M1 ag inactive, M1 antagonist inactive, BAP1 inh inactive, A340 absorber inactive, Fluor 339 460 inactive and WNV NS2B-NS3 inh inactive.
Screening O=C(CN(Cc1ccccc1)S(=O)(=O)c1ccc2c(c1)OCCO2)Nc1ccc2c(c1)OCCO2 returned M1 ag inactive, M1 antagonist inactive, BAP1 inh active, A340 absorber inactive, Fluor 339 460 inactive, WNV NS2B-NS3 inh inactive and BAP1 inh confirm inactive.
`Cc1cc(OCc2nn[nH]n2)c2c(-c3ccccc3)cc(=O)oc2c1` gave M1 ag inactive, M1 antagonist inactive, BAP1 inh inactive, A340 absorber inactive, Fluor 339 460 2 and WNV NS2B-NS3 inh inactive.
Screening O=C(Nc1nc2ccc(Cl)cc2s1)c1ccc(Br)o1 returned M1 ag inactive, M1 antagonist inactive, BAP1 inh active, A340 absorber inactive, Fluor 339 460 inactive, WNV NS2B-NS3 inh inactive and BAP1 inh confirm inactive.
Screening CCOc1ccc(-c2nc(-c3ccccc3C)no2)cc1 returned M1 ag inactive, M1 antagonist inactive, BAP1 inh active, A340 absorber inactive, Fluor 339 460 inactive, WNV NS2B-NS3 inh inactive and BAP1 inh confirm inactive.
For Cc1cc(Cl)ccc1OCC(=O)NCCO the results were BAP1 inh inactive.
COc1ccc(-c2cc(C(F)(F)F)n3nc(C(=O)NCc4ccco4)cc3n2)cc1 was read as M1 ag inactive, M1 antagonist inactive, BAP1 inh active, A340 absorber inactive, Fluor 339 460 2.18, WNV NS2B-NS3 inh inactive and BAP1 inh confirm inactive.
O=C1CC(c2ccc(F)cc2)Cc2nc(N3CCc4ccccc43)ncc21 (stereo not given) was read as M1 ag inactive, M1 antagonist inactive, A340 absorber inactive, Fluor 339 460 3.82 and WNV NS2B-NS3 inh inactive.
`COc1ccccc1NC(=O)c1ccc(-c2ccccc2F)o1` gave M1 ag inactive, M1 antagonist inactive, BAP1 inh inactive, A340 absorber inactive, Fluor 339 460 inactive and WNV NS2B-NS3 inh inactive.
Screening O=c1oc2ccc(Cl)cc2cc1-c1nnc(Nc2ccc(F)cc2)s1 returned BAP1 inh inactive.
For C(=Cc1ccccc1)CN1CCN(C2c3ccccc3-c3ccccc32)CC1 the results were BAP1 inh inactive.
For COc1ccccc1Oc1c(C)oc2c(CN3CCN(C)CC3)c(O)ccc2c1=O the results were M1 ag inactive, M1 antagonist inactive, A340 absorber inactive, Fluor 339 460 3.8 and WNV NS2B-NS3 inh inactive.
Screening CCOc1cc(C2C(C#N)=C(N)Oc3n[nH]c(-c4ccccc4)c32)ccc1O (stereo not given) returned M1 ag inactive, M1 antagonist inactive, BAP1 inh inactive, A340 absorber inactive, Fluor 339 460 inactive and WNV NS2B-NS3 inh inactive.
For O=C(Nc1ccc2c(c1)CCC2)c1cc(S(=O)(=O)N2CCCCC2)ccc1Cl the results were BAP1 inh inactive.
`COc1ccccc1CNc1ccc(N2CCOCC2)c(C(=O)O)c1` gave M1 ag inactive, M1 antagonist inactive, BAP1 inh inactive, A340 absorber inactive, Fluor 339 460 2.23 and WNV NS2B-NS3 inh inactive.
CCc1ccc(NC(=O)c2cc3nc(-c4ccccc4)cc(C)n3n2)cc1 was read as BAP1 inh inactive.
Cc1cc(OCc2nn[nH]n2)c2c(C)c(Cc3ccccc3)c(=O)oc2c1 was read as M1 ag inactive, M1 antagonist inactive, BAP1 inh inactive, A340 absorber inactive, Fluor 339 460 3.86 and WNV NS2B-NS3 inh inactive.
CCOc1ccccc1NC(=O)c1c(NC(=O)c2ccccc2Cl)sc2c1CCCC2 was read as BAP1 inh inactive.
`CCCc1ccc(Oc2c(C)oc3cc(OCC)ccc3c2=O)cc1` gave BAP1 inh inactive.
Screening Cc1cccn2c(=O)c3cc(C(=O)N(C)C)n(C)c3nc12 returned M1 ag inactive, M1 antagonist inactive, A340 absorber inactive, Fluor 339 460 4.9 and WNV NS2B-NS3 inh inactive.
`O=C(NC12CC3CC(CC(C3)C1)C2)c1cc2nc(-c3ccco3)cc(C(F)(F)F)n2n1` gave M1 ag inactive, M1 antagonist inactive, BAP1 inh active, A340 absorber inactive, Fluor 339 460 2.88, WNV NS2B-NS3 inh inactive and BAP1 inh confirm inactive.
Cc1cc(Nc2ccccc2)nc(-c2ccccc2O)n1 was read as M1 ag inactive, M1 antagonist inactive, BAP1 inh inactive, A340 absorber inactive, Fluor 339 460 2.2 and WNV NS2B-NS3 inh inactive.
COC(=O)c1ccccc1NC(=O)c1sc(=S)n(C)c1N was read as M1 ag inactive, M1 antagonist inactive, BAP1 inh active, A340 absorber inactive, Fluor 339 460 inactive, WNV NS2B-NS3 inh inactive and BAP1 inh confirm 50.6.
Cc1cc(C)n(-c2ccc(C(=O)Nc3nc4ccccc4s3)cc2)n1 was read as M1 ag inactive, M1 antagonist inactive, BAP1 inh inactive, A340 absorber inactive, Fluor 339 460 3.3 and WNV NS2B-NS3 inh inactive.
Screening Cc1onc(-c2ccccc2)c1C(=O)Nc1ccc2c(C)cc(=O)oc2c1 returned M1 ag inactive, M1 antagonist inactive, A340 absorber inactive, Fluor 339 460 2.2 and WNV NS2B-NS3 inh inactive.
`Nc1ncnc2nc(SCc3ccccc3)[nH]c12` gave M1 ag inactive, M1 antagonist inactive, BAP1 inh inactive, A340 absorber inactive, Fluor 339 460 inactive and WNV NS2B-NS3 inh inactive.
